Data published in PubChem BioAssay (Tox21).
Values without a mark were called inactive. Records with an inconclusive call do not appear. Where a call stands in place of a potency, no number is given. The source made the active and inactive calls. Unless noted, the call rests on the fitted dose curve.

Columns and labels:
[1] = Nuclear factor erythroid 2-related factor 2/antioxidant responsive element (Nrf2/ARE) small molecule agonists: qHTS cell viability counter screen in human keratinocytes (AID 1919968; active means well fitted curve in the direction sought with a large enough effect in the repeat runs; an effect the other way counts as inactive or inconclusive; further: nearly all actives have a fitted effect of over 55% in size; further: potency means the concentration at half of the fitted maximal effect)
Summary of the method: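 Fluorescence read-out from CellTiter-Fluor after 1 h at 37 C. Wells held HaCaT-derived ARE-luciferase reporter cells (1,500/well) treated 23 h with DMSO-dissolved compounds. Run in the same wells as the luciferase agonist read.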

[2] = Nuclear factor erythroid 2-related factor 2/antioxidant responsive element (Nrf2/ARE) small molecule agonists: luciferase reporter gene qHTS assay in human keratinocytes (AID 1919969); further: nearly all actives have a fitted effect of over 35% in size; further: potency means the concentration at half of the fitted maximal effect
[3] = target: KiSS-1 receptor (Homo sapiens) (UniProt Q969F8); assay: Human kisspeptin (KISS1R) small molecule agonists, calcium flux assay in KISS1R-HEK293 cells (AID 1920064; active means well fitted curve in the direction sought with a large enough effect in the repeat runs; an effect the other way counts as inactive or inconclusive)
Chain of KiSS-1 receptor (Homo sapiens) (Q969F8 whole entry, looked up): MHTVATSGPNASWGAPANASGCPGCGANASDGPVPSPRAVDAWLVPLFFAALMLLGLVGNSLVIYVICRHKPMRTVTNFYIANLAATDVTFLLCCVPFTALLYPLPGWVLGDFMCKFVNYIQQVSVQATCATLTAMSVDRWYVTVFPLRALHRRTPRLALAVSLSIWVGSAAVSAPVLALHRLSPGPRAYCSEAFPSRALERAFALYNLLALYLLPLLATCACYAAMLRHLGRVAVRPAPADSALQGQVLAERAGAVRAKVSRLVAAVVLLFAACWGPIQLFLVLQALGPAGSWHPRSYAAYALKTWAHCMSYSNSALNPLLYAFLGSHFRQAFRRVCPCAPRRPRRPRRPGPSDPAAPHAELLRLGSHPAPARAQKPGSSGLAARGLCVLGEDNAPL
Summary of the method: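 Calcium flux read-out: kinetic fluorescence at Ex/Em=480/540, 1 s intervals over 3 min, after pin-tool compound addition to dye-loaded KISS1R-HEK293 cells. Fifteen concentrations, triplicates.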

[4] = G protein-coupled receptor (GPCR) small molecule agonists, calcium flux assay: HEK293 wild type cell line counter screen (AID 1920065)
Summary of the method: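 Agonist mode; 18 h seeding at 37 C, 1 h dye load at 37 C; compounds pinned from DMSO, ATP as positive control; kinetic fluorescence 480/540 nm, 3 min, 1 s reads; 15 concentrations, triplicate.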

[5] = p53 small molecule agonists, cell-based qHTS assay with human liver microsomes (AID 1963577)
Summary of the method: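 Fluorescence of the beta-lactamase reporter in p53RE-bla cells, detected with LiveBLAzer substrate (2 h, room temperature, dark), served as the read-out after 16 h compound exposure at 37 C with human liver microsomes and NADPH, each 0.5 mg/mL final.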

[6] = p53 small molecule agonists, cell-based qHTS assay with rat liver microsomes (AID 1963578)
Summary of the method: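 Cells carrying a p53 response element–beta-lactamase reporter were plated and rested 5 h, then dosed with compound in DMSO plus rat liver microsomes and NADPH, each at 0.5 mg/mL final. After 16 h at 37 C, LiveBLAzer substrate was added for 2 h.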

[7] = p53 small molecule agonists, cell-based qHTS assay with human liver microsomes: qHTS cell viability counter screen (AID 1963579); further: nearly all actives have a fitted effect of over 45% in size
Summary of the method: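 Cytotoxicity counter screen: p53RE-bla, 4,000 cells/well; 5 h settle, 37 C/5% CO2; cpd + HLM 0.5 mg/mL + NADPH 0.5 mg/mL (final); 16 h, 37 C; CellTiter-Glo, 30 min RT, luminescence.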

[8] = p53 small molecule agonists, cell-based qHTS assay: qHTS cell viability counter screen (AID 1963581); further: nearly all actives have a fitted effect of over 45% in size
Summary of the method: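 Cytotoxicity read-out: ATP-based luminescence (CellTiter-Glo, 30 min RT) measured in the same wells as the p53 reporter assay, HCT-116 p53RE-bla cells, 16 h compound exposure at 37 C.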

[9] = target: 5-hydroxytryptamine receptor 2A (Homo sapiens) (UniProt P28223); assay: 5-hydroxytryptamine receptor 2A (HTR2A) small molecule antagonists, cell-based qHTS assay (AID 1963586); further: nearly all actives have a fitted effect of over 45% in size; further: potency means the concentration at half of the fitted maximal effect
Chain of 5-hydroxytryptamine receptor 2A (Homo sapiens) (P28223 whole entry, looked up): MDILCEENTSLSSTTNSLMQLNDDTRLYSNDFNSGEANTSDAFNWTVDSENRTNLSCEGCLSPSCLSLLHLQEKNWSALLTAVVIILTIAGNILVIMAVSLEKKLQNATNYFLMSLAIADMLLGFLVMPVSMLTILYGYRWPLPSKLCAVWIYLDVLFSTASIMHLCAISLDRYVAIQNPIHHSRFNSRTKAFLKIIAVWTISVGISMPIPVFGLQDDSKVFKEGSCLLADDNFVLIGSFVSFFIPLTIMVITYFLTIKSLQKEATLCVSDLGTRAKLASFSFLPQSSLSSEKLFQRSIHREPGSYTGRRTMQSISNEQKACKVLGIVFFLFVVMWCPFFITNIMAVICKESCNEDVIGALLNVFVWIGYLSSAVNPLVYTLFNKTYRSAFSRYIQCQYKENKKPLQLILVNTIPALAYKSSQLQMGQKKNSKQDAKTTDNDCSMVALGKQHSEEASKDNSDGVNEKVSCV
Summary of the method: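 CHO cells stably expressing human HTR2A were plated for 18 h at 37 C, then loaded with calcium dye for 1 h. Compounds were preincubated 5 min at room temperature before DOI (4 nM solution) was added. Kinetic fluorescence was read for 3 min.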

[10] = target: 5-hydroxytryptamine receptor 2A (Homo sapiens) (UniProt P28223); assay: 5-hydroxytryptamine receptor 2A (HTR2A) small molecule agonists, cell-based qHTS assay (AID 1963587); further: nearly all actives have a fitted effect of over 30% in size; further: potency means the concentration at half of the fitted maximal effect
Summary of the method: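 Kinetic calcium-flux fluorescence (2 min, 1 sec intervals) after compound addition in agonist mode. HTR2A-CHO cells were cultured 18 h, then dye-loaded 1 h at 37 C.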

[11] = target: Muscarinic acetylcholine receptor M1 (Homo sapiens) (UniProt P11229); assay: Cholinergic receptor muscarinic 1 (CHRM1) small molecule antagonists, cell-based qHTS assay (AID 1963588); further: nearly all actives have a fitted effect of over 40% in size; further: potency means the concentration at half of the fitted maximal effect
Chain of Muscarinic acetylcholine receptor M1 (Homo sapiens) (P11229 whole entry, looked up): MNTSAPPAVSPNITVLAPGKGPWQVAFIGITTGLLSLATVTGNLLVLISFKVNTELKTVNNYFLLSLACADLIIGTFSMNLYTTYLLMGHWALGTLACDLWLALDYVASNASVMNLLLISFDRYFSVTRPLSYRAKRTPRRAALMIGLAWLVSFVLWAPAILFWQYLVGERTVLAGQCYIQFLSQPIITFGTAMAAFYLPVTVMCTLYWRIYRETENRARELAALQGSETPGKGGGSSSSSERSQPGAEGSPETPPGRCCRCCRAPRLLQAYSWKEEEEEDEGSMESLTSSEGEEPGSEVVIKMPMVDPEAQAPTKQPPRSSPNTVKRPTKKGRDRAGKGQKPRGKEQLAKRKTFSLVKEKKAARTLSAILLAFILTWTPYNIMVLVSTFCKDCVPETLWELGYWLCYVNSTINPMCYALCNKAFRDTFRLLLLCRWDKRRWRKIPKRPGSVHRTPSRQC
Summary of the method: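 Compounds were tested at 15 concentrations in three independent runs. Dye-loaded CHRM1-CHO cells were exposed 5 min at room temperature before stimulation by acetylcholine added at 50nM. Intracellular calcium was read kinetically on FDSS for 3 min.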

[12] = target: Muscarinic acetylcholine receptor M1 (Homo sapiens) (UniProt P11229); assay: Cholinergic receptor muscarinic 1 (CHRM1) small molecule agonists, cell-based qHTS assay (AID 1963589); further: nearly all actives have a fitted effect of over 35% in size
Summary of the method: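 Calcium flux read-out: kinetic fluorescence at 1 sec intervals after pin-tool compound addition to dye-loaded CHRM1-CHO cells (human M1). Agonist mode; 15 concentrations tested in triplicate independent runs.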

[13] = cAMP Responsive Elements (CRE) small molecule agonists, cell-based qHTS assay (AID 1963590)
Summary of the method: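 Beta-lactamase reporter readout: LiveBLAzer B/G FRET substrate, 2 h at room temperature, added after 3 h compound treatment of CRE-bla HEK 293T cells at 37 C/5% CO2.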

[14] = cAMP Responsive Elements (CRE) small molecule antagonists, cell-based qHTS assay (AID 1963591; active means well fitted inhibition curve with a large enough effect in the signal ratio in the repeat runs, not every such curve was filed as active; the % refers to the signal ratio)
Summary of the method: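 HEK293T CRE-bla; 18 h preincubation; compound pin-transfer; NKH477 0.25 uM final, 3 h, 37 C; LiveBLAzer FRET substrate 2 h RT.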

[15] = target: D(2) dopamine receptor (Homo sapiens) (UniProt P14416); assay: Dopamine D2 receptor (DRD2) small molecule agonists, cell-based qHTS assay (AID 1963594); further: nearly all actives have a fitted effect of over 35% in size
Chain of D(2) dopamine receptor (Homo sapiens) (P14416 whole entry, looked up): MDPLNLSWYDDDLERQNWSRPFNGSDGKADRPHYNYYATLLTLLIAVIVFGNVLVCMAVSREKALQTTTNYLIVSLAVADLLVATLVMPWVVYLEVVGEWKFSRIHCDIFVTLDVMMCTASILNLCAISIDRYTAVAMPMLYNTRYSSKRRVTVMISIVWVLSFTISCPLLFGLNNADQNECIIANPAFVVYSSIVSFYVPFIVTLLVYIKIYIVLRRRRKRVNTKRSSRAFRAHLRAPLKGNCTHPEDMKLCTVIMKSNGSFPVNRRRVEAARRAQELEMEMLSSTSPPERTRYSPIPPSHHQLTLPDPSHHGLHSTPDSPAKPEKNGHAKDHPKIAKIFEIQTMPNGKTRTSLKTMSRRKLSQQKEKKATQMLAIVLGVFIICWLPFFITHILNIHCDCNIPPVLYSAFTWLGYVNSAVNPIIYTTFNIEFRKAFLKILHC
Summary of the method: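 cAMP accumulation in DRD2-HEK293 cells measured by HTRF after 1 h detection; compounds added 10 min before NKH477 (200nM […]) forskolin-analogue stimulation, 30 min at room temperature, with Ro20-1724 present at 0.1 mM final.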

[16] = target: D(2) dopamine receptor (Homo sapiens) (UniProt P14416); assay: Dopamine D2 receptor (DRD2) small molecule antagonists, cell-based qHTS assay (AID 1963595; active means well fitted inhibition curve with a large enough effect in the signal ratio in the repeat runs, with a control signal flat; the % refers to the signal ratio)
Summary of the method: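 HEK293 cells stably expressing DRD2, preincubated with 0.1 mM Ro20-1724 and compounds 10 min, were stimulated with 200 nM NKH477 plus 12 nM quinpirole for 30 min at room temperature; cAMP measured by HTRF (665/620 nm).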

[17] = p53 small molecule agonists, cell-based qHTS assay (AID 1963582; active means well fitted activation curve with a large enough effect in the signal ratio in the repeat runs, not every such curve was filed as active; the % refers to the signal ratio)
Summary of the method: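 Fluorescence intensity read-out of a beta-lactamase reporter under a p53 response element. Cells were exposed to DMSO-dissolved compounds for 16 h at 37 C, then developed with FRET substrate for 2 h at RT.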

[18] = target: Beta-2 adrenergic receptor (Homo sapiens) (UniProt P07550); assay: Adrenergic beta2 receptor (ADRB2) small molecule antagonists, cell-based qHTS assay (AID 1963592); further: series mostly up to about 92 µM; nearly all actives have a fitted effect of over 50% in size
Chain of Beta-2 adrenergic receptor (Homo sapiens) (P07550 whole entry, looked up): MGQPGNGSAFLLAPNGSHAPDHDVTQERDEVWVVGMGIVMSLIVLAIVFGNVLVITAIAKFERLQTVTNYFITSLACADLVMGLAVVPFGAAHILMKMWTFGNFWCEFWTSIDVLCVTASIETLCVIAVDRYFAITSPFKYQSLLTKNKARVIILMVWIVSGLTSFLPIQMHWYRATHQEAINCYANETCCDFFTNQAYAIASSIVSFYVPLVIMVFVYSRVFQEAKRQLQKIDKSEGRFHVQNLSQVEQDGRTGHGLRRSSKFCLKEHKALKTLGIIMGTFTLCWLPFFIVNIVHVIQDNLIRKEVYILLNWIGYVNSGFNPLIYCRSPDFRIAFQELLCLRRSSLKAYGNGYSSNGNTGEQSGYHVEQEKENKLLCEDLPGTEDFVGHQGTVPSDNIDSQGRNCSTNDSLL
Summary of the method: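 Assay format: CHO-ADRB2 cells, 18-20hr seeding at 37C/5% CO2, then compound plus 1nM isoproterenol agonist mix for 0.5hr RT. Homogeneous time-resolved fluorescence cAMP detection after 1hr, expressed as 665/615 nm ratio.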

[19] = p53 small molecule agonists, cell-based qHTS assay with rat liver microsomes: qHTS cell viability counter screen (AID 1963580); further: nearly all actives have a fitted effect of over 45% in size
Summary of the method: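 Rat liver microsome (0.5 mg/mL final) and NADPH (0.5 mg/mL final) co-incubation with compounds for 16 h at 37 C on HCT-116 p53RE-bla cells; cytotoxicity taken from intracellular ATP luminescence.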

Question: What does the source list for `CCCCNc1ccc(NCCCC)c2c1C(=O)c1ccccc1C2=O`?
Answer: activity change, negative = cytotoxicity [1]: -4.75% [at 19 µM]; activity, positive = activation [2]: 14.7% [at 19 µM]; activation [3]: -3.45% [at 15.8 µM]; activation [4]: 0.174% [at 11.8 µM]; activation [5]: 5.72% [at 13.5 µM]; activation [6]: 1.5% [at 13.6 µM]; activity change, negative = cytotoxicity [7]: -5.72% [at 13.5 µM]; activity change, negative = cytotoxicity [8]: -1.83% [at 13.5 µM]; activity, negative = inhibition [9]: -10.8% [at 12.7 µM]; activation [10]: -0.354% [at 15.9 µM]; activity, negative = inhibition [11]: 4.22% [at 12.6 µM]; activation [12]: -0.373% [at 15.8 µM]; activation [13]: -1.16% [at 19 µM]; activity change, negative = inhibition [14]: -1.01% [at 18.9 µM]; activation [15]: 6.31% [at 19 µM]; activity change, negative = inhibition [16]: -5.82% [at 18.9 µM]

Question: For `CCCCCCCCCCCCCCCCCCOS(=O)(=O)O`, which Potency [1] is on record?
Answer: 68.6 µM (active)

Question: And the Potency [2]?
Answer: inactive

Question: And the outcome [3]?
Answer: inactive

Question: And the outcome [4]?
Answer: inactive

Question: And the Potency [5]?
Answer: inactive

Question: What about the Potency [6] of the same compound?
Answer: inactive

Question: What about the Potency [7] of the same compound?
Answer: inactive

Question: What about the Potency [8] of the same compound?
Answer: inactive

Question: What about the Potency [17] of the same compound?
Answer: inactive

Question: And the Potency [9]?
Answer: inactive

Question: What about the Potency [11] of the same compound?
Answer: inactive

Question: What about the Potency [12] of the same compound?
Answer: inactive

Question: What about the Potency [13] of the same compound?
Answer: inactive

Question: What about the Potency [14] of the same compound?
Answer: inactive

Question: And the Potency [18]?
Answer: inactive

Question: What about the Potency [15] of the same compound?
Answer: inactive

Question: What about the Potency [16] of the same compound?
Answer: inactive

Question: Which Potency [1] does the source give for `CCN(CC)CCSC(=O)C(c1ccccc1)c1ccccc1` here?
Answer: inactive

Question: What about the Potency [2] of the same compound?
Answer: 33.5 µM (active)

Question: And the outcome [3]?
Answer: inactive

Question: What about the outcome [4] of the same compound?
Answer: inactive

Question: What about the Potency [5] of the same compound?
Answer: inactive

Question: And the Potency [6]?
Answer: inactive

Question: What about the Potency [7] of the same compound?
Answer: inactive

Question: What about the Potency [19] of the same compound?
Answer: inactive

Question: And the Potency [17]?
Answer: inactive

Question: What about the Potency [9] of the same compound?
Answer: 1.45 µM (active)

Question: What about the Potency [10] of the same compound?
Answer: 3.38 µM (active)

Question: And the Potency [11]?
Answer: 0.0103 µM (active)

Question: What about the Potency [12] of the same compound?
Answer: inactive

Question: What about the Potency [13] of the same compound?
Answer: inactive

Question: What about the Potency [15] of the same compound?
Answer: inactive
